# Source: PubChem BioAssay
# SMN2 splice up: increases expression of the SMN2 splice variant. HEK293 SMN2-luciferase splicing reporter, luminescence, 30-36 h. Potency, µM (titrated, usually from 46.1 µM), for the others: at the top dose activity change, positive = activation, actives largely listed as activators. hit rate 2.8% among 210,000; further: % of control where 0% means no effect; nearly all actives have a fitted effect of over 55% in size
#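 qHTS luciferase splicing reporter: luminescence rises when SMN2 exon 7 is included in transfected HEK293 cells. Compound exposure lasted 30-36 h at 37C, with 4.5 mM final sodium butyrate as control, followed by a ONE-Glo read.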
# Rab9 promoter act: Rab9 promoter activation; Potency, µM (titrated, usually from 9.22 µM), for inactives: at the top dose activation, negative = inhibition, most hits filed as activators; hit rate 2.8% among 320,000; Huh7 Rab9 promoter-luciferase reporter, luminescence, 24 h; AID 485297; further: % of control where 0% means no effect; nearly all actives have a fitted effect of over 60% in size
#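 Luminescence from Amplite-detected luciferase (10 minutes, ambient) reports Rab9 promoter activation. Before that, stable Rab9-luciferase Huh7 cells (1500/well, reduced-serum OP-MEM I plus 10% FBS) were exposed to compound for 24 hours at 37C.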
# ELG1 genotoxic: genotoxicity induction in ELG1-luciferase HEK293T cells | hit rate 1.3% among 330,000 | Potency, µM (highest dose often 46 µM), for inactives: at the top dose activity change, positive = activation, usual class: activators | HEK293T ELG1-luciferase reporter, luminescence, 16 h; further: % of control where 0% means no effect; nearly all actives have a fitted effect of over 60% in size
#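 HEK293T cells expressing luciferase-tagged ELG1 were exposed to compound or DMSO vehicle for 16 hr at 37 °C and 5% CO2. Luciferase activity was then measured with ONE-Glo after 30 min at room temperature.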
# FLuc modulator: inhibits or activates purified firefly luciferase, miR-21 counter-screen. purified FLuc, Km substrates, luminescence inhibition. Potency, µM (top dose mostly 57.5 µM), inactives show at the highest dose activity change, negative = inhibition, actives largely listed as inhibitors. hit rate 6.9% among 360,000;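 further: plate controls were vehicle for no effect and reference inhibitor for full effect; nearly all actives have a fitted effect of over 55% in size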
# Target sequence (P08659 whole entry, looked up): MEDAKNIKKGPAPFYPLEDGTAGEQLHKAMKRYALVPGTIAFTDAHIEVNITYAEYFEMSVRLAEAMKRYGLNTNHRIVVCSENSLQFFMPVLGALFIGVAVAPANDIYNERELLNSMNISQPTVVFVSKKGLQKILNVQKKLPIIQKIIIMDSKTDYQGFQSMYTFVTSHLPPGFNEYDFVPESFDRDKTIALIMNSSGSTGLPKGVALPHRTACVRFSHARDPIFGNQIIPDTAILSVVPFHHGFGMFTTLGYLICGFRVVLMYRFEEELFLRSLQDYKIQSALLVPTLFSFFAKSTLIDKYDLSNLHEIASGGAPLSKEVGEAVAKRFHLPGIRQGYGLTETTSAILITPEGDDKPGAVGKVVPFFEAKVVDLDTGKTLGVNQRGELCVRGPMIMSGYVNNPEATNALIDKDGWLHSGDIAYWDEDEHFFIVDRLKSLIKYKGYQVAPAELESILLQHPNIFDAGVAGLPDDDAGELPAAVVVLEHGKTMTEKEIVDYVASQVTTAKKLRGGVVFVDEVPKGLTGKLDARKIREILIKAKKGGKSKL
#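 Purified P. pyralis luciferase, 10 nM final, with Km-level 10 uM D-luciferin and 10 uM ATP in 50 mM Tris acetate pH 7.5, 10 mM Mg acetate, 0.01% Tween-20, 0.05% BSA; 6-point qHTS titration about 60 µM downward; luminescence read.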
# NPC1 promoter act: NPC1 promoter activation; Huh7 NPC1 promoter luciferase reporter, 24 h; Potency, µM (highest dose often 9.22 µM), for inactives: top-dose activation, most hits filed as activators; hit rate 2.4% among 320,000; further: % of control where 0% means no effect; nearly all actives have a fitted effect of over 60% in size
#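 Cells: Huh7 expressing luciferase under the NPC1 promoter, 1500/well. Seeded 2 h, compound added, incubated 24 h at 37 °C. Luciferase reagent, 10 min ambient, then luminescence.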
# uPA generation: cell surface uPA generation inhibition. cell surface uPA generation assay, qHTS. Potency, µM (top dose mostly 38.3 µM), for inactives: at the highest dose activity change, negative = inhibition, most hits filed as inhibitors. hit rate 0.31% among 330,000. AID 540303; active means well fitted inhibition curve with a large enough effect; inconclusive means small, poorly fitted or top-dose-only effect; inactive means no such curve, though single readings can be large or run the other way; tested in mouse RAW 264.7 cells; further: on the % scale 0 is the no-effect control and ±100 the full control effect; nearly all actives have a fitted effect of over 55% in size
# Numbers without * were called inactive; ? = inconclusive; nt = no result shown; [ ] = dose if it differs, or a comment. This is a sample that favours compounds with a hit; in the whole collection about 7.3% have one here. Unless noted, the call rests on the fitted dose curve; in most records, active means well fitted curve in the direction sought with a large enough effect; inconclusive means small, poorly fitted or top-dose-only effect, or another doubt; inactive means no such curve, though single readings can be large; an effect the other way counts as inactive or inconclusive. Potency means the concentration at half of the fitted maximal effect.
SMILES,SMN2 splice up,Rab9 promoter act,ELG1 genotoxic,FLuc modulator,NPC1 promoter act,uPA generation
CCCOc1ccc(C(=O)Nc2ccc(NC(=O)c3ccccc3)c(Br)c2)cc1,-18.4%,nt,nt,0.8%,nt,nt
CCOC(=O)CNc1c(-c2ccc(Cl)cc2)nc2cnccn12,3.7%,1.3%,0.0%,-13.9%,-1.2%,6.7%
CCn1ncc(Cl)c1C(=O)Nc1ccc2c(c1)CCC2,nt,25.8%,?,?,12.7%,nt
O=C(Nc1cccc(Cl)c1)N1N=CCC1c1ccccc1 (centres undefined),nt,-1.0%,-2.6%,-2.8%,0.9%,10.2%
COCCCNC(=O)C1CCN(Cc2cc3ccccc3n2Cc2cccc(Cl)c2)CC1,nt,nt,nt,-1.9%,nt,nt
CC1CCN(c2ccc(NC(=O)c3ccc(Br)o3)cc2)CC1,nt,1µM*,1.46µM*,1.9µM*,1µM*,-5.1%
CN(C)S(=O)(=O)N1CCc2ccc(NC(=O)c3ccccc3Cl)cc2C1,nt,17.2%,3.9%,10.7µM*,14.9%,-4.7%
Cc1ccc2c(n1)sc1c(=O)n(-c3cccc(C(F)(F)F)c3)nnc12,nt,nt,nt,-10.9%,nt,nt
Cc1ccc2c(CC(=O)Nc3ccc(N4CCN(C)CC4)cc3C)coc2c1,-3.4%,4.5%,-0.8%,8.49µM*,?,-0.7%
Clc1ccc(-c2nc3cnccn3c2Nc2ccc3c(c2)OCO3)cc1,0.7%,1.2%,-5.1%,?,-5.6%,?
S=C(Nc1ccccc1)N1N=CCC1c1ccccc1 (centres undefined),-8.3%,29.9%,?,16.9µM*,22.2%,nt
C=CCc1ccc(OCCn2cccc2C=O)c(OC)c1,-9.3%,?,15.3%,16.9µM*,?,-12.4%
COc1ccc(OCC(=O)Nc2nc3ccccc3[nH]2)cc1,17.9%,?,20.6µM*,4.78µM*,?,-7.6%
COc1cc2cc(C(=O)N/N=C/c3ccccc3Cl)[nH]c2cc1OC,nt,-3.2%,-4.9%,16.9µM*,-4.5%,-3.0%
COc1ccc(OCC(=O)NC(Cc2c[nH]c3ccccc23)C(=O)O)cc1 (centres undefined),-7.2%,nt,nt,-15.5%,nt,nt
O=C(O)CCSc1ncnc2nc[nH]c12,-11.1%[9.22 µM],nt,nt,nt,nt,nt
c1ccc(COc2ccc3nocc3c2)cc1,nt,2µM*,?,7.57µM*,3.16µM*,-28.1%
Cn1nnc2c(NCc3ccccc3)ncnc21,nt,nt,nt,-1.0%,nt,nt
O=C(Nc1cccnc1)c1sc2cccc(F)c2c1Cl,?,?,-2.7%,8.49µM*,?,-11.0%
Cc1ccccc1OCCNc1ccc(C(F)(F)F)cc1[N+](=O)[O-],-3.5%,9.8%,1.0%,?,0.5%,-2.2%
O=C1NC(=S)SC1=Cc1ccc(Cl)cc1,nt,nt,nt,nt,nt,-10.8%
O=C1CCn2nc(-c3ccc(Cl)cc3)cc2N1,12.6µM*,?,?,19µM*,?,3.4%
CC(=O)c1ccc(NC(=O)C[n+]2cccc(C)c2)cc1,nt,0.3%,-7.4%,2.2%,2.9%,21.5%
CC1CCC/C(=C(\C#N)c2nc(-c3cc4ccccc4oc3=O)cs2)C1 (centres undefined),-11.6%,1.78µM*,?,1.69µM*,2.51µM*,-2.5%
O=C(Nc1cccnc1)Nc1ccc(F)c(Cl)c1,nt,11.6%,-8.2%,23.9µM*,11.8%,-1.6%
c1ccc2oc(SCc3nc4ccccc4s3)nc2c1,?,nt,nt,4.78µM*,nt,-2.1%
COc1ccc(-c2cccc(C(=O)Nc3ccc(OC)c(OC)c3)c2)cc1,-23.1%,-0.5%,0.2%,10.7µM*,-8.8%,-2.3%
COc1ccccc1NC(=O)c1c(C)cc(C)nc1SCC(=O)Nc1cccc(C)c1,nt,nt,nt,1.1%,nt,nt
Cc1cc(C(=O)CN2C(=O)C3CC=CCC3C2=O)c(C)n1-c1ccccc1 (centres undefined),-58.4%,0.708µM*,?,0.675µM*,0.562µM*,-11.6%
